For eight compounds, Kinases covered results are on record in article PMC7826789 (International Journal of Molecular Sciences, 2021).

Molecules are shown by their SMILES.

With `CCCCN(Cc1ccccc1)C(=O)c1ccc(S(=O)(=O)Nc2ccccc2)cc1` [TH257], in the experiment on LIMK2, the Kinases covered result is “LIMK2”.

With `Nc1nccc(-c2c(-c3ccc(F)cc3)ncn2CCCN2CCOCC2)n1` [SB-216385], the Kinases covered result with MAP2K3 is listed as “MAP2K3”.

Consider `Cl.O=C(Nc1ccc(Oc2ccc3[nH]c(NC(=O)c4ccccc4)nc3c2)cc1)Nc1cc(C(F)(F)F)ccc1F` [GW709042A], for which the Kinases covered entry in the experiment on KDR was “KDR”.

`O=C(Nc1ccccc1)Nc1cccc(Oc2ccc3nccn3n2)c1` [TPKI-39]: the Kinases covered result in the experiment with KIT was “KIT”.

As for `COc1cc2ncnc(Nc3ccc(F)c(Cl)c3)c2cc1O[C@H]1CC[C@H](N)CC1` [BIBW3133BS], the Kinases covered result with IRAK1 was “IRAK1”; with LOK, “LOK”.

In the case of `CN(C)C/C=C/C(=O)Nc1ccc(C(=O)Nc2cccc(Nc3ncc(Cl)c(-c4c[nH]c5ccccc45)n3)c2)cc1` [THZ1], the Kinases covered entry in the experiment on INSR is given as “INSR”.

For `CNc1nc(Nc2ccc(C(=O)N3CCOCC3)cc2OC)ncc1Cl` [HG-10-102-01], the Kinases covered entry in the experiment on LRRK2 is given as “LRRK2”.

As for `Cl.O=C(Nc1ccc(Oc2ccc3[nH]c(NC(=O)c4ccco4)nc3c2)cc1)Nc1cc(C(F)(F)F)ccc1F` [GW683134A], the Kinases covered result is recorded as “KDR” in the experiment with KDR and “KIT” in the experiment on KIT.
